Test results from the supplement of paper PMC11006884.
The full data set covers some 6,500 targets. This sample favours those with a hit. About 2% of all pairs of compound and target were hits. A number with no mark means an inactive call.

Compound: COC(=O)C#Cc1ccccc1 [methyl 3-phenylpropiolate]
Assay: log2 ratio of iodoacetamide-alkyne labeling of the cysteine site, DMSO over compound (competition); higher = stronger covalent engagement of the cysteine by the compound, active = 1 or more
Settings: 500 µM; treatment time 1 h; system: HEK293T cell lysate
Outline: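 HEK293T lysate at 2 mg/mL was treated with vehicle or electrophile (500 µM) for 1 h at ambient temperature, then labelled with iodoacetamide alkyne (1 h), clicked to sCIP-TMT reagents, pooled, digested with trypsin overnight at 37 °C, enriched on streptavidin and eluted with acid. Peptides were analysed by Orbitrap Eclipse LC-MS/MS with FAIMS and quantified in FragPipe, using duplicate channels and three replicates, with cysteines quantified in only one replicate excluded. The log2 competition ratio for each cysteine is the mean control-channel reporter intensity divided by the mean compound-channel reporter intensity.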

Chain of UniProt O15371 (O15371 whole entry, looked up): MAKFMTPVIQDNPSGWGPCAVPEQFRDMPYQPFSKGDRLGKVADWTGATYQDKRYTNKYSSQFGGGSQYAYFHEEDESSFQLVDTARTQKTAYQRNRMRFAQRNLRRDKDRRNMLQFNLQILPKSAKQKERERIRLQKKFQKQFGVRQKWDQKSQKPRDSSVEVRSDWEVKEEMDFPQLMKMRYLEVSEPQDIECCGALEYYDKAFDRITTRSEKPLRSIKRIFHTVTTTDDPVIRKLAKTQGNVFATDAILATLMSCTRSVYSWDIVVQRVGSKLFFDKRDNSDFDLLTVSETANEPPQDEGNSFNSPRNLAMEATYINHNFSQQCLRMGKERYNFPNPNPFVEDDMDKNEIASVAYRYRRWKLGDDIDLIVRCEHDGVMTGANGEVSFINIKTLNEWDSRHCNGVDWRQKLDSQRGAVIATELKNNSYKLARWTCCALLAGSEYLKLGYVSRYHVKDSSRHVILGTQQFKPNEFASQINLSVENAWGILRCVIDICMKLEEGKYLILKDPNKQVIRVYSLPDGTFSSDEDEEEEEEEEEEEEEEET
Chain of UniProt O15294 (O15294 whole entry, looked up): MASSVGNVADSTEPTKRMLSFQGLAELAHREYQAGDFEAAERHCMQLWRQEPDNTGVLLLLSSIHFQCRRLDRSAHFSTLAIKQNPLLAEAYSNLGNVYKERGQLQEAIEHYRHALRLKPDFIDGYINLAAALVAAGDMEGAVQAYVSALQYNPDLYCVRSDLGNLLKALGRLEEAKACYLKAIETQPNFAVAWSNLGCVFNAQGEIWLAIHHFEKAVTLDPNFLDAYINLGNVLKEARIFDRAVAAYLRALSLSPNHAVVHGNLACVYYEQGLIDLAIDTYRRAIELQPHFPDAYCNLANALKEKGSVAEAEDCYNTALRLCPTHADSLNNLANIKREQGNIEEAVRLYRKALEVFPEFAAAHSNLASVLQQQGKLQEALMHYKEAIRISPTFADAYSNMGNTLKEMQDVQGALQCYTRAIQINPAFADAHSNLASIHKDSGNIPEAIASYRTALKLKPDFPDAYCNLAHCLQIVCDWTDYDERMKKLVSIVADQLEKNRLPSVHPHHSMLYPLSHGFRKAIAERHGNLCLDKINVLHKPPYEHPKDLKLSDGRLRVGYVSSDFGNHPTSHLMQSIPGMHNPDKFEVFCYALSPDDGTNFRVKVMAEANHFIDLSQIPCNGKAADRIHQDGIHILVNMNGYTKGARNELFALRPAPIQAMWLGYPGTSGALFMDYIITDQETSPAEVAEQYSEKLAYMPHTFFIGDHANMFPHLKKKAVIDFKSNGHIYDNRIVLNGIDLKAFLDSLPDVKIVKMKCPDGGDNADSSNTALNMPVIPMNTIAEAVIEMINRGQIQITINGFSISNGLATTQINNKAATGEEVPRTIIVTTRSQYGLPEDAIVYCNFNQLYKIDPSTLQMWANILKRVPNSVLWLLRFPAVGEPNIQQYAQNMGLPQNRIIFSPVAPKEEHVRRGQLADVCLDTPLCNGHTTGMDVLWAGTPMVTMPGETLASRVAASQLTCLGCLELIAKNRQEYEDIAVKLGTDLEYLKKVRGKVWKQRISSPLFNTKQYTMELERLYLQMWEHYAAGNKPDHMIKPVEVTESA
Chain of UniProt O43491 (O43491 whole entry, looked up): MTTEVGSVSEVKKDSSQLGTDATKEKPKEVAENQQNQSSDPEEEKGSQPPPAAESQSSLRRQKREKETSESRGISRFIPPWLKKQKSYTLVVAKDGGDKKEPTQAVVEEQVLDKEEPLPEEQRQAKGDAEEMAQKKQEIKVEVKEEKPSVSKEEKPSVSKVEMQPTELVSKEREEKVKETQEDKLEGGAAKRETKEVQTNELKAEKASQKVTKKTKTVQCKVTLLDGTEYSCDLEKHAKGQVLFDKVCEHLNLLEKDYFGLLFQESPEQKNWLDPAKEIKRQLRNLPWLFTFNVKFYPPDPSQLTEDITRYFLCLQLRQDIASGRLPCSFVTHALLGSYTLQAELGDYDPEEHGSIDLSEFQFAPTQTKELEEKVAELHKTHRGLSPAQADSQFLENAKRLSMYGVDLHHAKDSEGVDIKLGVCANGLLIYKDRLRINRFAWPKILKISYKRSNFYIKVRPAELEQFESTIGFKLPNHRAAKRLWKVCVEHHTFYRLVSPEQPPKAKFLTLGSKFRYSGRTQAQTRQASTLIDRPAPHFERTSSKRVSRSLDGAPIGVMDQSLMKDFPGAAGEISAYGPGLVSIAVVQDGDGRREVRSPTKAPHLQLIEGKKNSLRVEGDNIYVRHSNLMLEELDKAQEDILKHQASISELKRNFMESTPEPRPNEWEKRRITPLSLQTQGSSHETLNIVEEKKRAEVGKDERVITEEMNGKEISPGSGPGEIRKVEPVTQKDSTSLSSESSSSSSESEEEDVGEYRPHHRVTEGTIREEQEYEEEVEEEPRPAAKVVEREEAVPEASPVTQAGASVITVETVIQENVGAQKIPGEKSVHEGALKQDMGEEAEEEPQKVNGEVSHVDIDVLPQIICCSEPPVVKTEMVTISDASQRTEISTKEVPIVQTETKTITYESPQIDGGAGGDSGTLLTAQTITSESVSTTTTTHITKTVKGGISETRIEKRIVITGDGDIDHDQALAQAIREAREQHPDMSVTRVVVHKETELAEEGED
Chain of UniProt O14641 (O14641 whole entry, looked up): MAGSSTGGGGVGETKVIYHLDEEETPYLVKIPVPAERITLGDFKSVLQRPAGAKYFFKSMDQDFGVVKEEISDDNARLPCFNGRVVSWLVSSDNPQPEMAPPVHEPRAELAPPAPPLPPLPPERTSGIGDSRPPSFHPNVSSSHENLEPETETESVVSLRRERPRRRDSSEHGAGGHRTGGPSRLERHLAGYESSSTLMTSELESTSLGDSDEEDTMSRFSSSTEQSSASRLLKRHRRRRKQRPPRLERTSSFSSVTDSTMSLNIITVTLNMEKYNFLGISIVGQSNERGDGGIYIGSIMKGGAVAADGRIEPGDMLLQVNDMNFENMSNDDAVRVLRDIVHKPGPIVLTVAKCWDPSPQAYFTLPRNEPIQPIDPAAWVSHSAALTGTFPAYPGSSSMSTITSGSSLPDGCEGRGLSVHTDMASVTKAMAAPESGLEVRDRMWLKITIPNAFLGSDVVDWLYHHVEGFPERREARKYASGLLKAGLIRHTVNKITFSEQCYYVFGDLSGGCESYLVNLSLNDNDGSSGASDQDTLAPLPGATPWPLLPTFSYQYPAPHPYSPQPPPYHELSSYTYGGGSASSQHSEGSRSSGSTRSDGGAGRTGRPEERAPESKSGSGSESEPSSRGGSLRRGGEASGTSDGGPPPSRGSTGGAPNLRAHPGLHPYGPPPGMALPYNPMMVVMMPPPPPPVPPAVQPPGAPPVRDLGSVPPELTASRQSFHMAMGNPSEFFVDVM
Chain of UniProt O75821 (O75821 whole entry, looked up): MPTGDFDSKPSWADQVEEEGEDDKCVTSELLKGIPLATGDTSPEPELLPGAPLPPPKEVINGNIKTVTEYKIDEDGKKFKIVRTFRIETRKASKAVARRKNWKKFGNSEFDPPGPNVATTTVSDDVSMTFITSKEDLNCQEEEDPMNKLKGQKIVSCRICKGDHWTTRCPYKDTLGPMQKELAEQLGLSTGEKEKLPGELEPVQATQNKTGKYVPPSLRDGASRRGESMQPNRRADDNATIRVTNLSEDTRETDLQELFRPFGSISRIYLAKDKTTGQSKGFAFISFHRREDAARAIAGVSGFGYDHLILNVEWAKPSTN
Chain of UniProt O43164 (O43164 whole entry): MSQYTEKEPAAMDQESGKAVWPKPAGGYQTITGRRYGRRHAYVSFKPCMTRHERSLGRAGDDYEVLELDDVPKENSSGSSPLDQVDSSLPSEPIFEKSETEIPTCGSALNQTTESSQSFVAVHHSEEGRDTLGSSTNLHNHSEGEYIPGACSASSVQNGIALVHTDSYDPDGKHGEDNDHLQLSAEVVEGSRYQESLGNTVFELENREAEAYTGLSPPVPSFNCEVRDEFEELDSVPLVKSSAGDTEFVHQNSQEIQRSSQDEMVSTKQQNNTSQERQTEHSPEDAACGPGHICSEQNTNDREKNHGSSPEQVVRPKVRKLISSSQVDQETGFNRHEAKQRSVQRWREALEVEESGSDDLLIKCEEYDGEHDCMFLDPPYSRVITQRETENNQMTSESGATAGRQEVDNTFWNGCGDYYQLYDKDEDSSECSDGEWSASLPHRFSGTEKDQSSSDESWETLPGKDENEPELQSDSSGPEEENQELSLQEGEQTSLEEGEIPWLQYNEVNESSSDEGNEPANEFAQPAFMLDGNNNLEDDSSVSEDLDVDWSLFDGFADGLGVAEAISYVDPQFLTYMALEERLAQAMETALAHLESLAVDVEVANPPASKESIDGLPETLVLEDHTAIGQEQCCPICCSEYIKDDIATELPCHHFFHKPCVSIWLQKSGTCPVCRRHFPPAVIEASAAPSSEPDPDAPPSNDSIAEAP
Chain of UniProt O00178 (O00178 whole entry, looked up): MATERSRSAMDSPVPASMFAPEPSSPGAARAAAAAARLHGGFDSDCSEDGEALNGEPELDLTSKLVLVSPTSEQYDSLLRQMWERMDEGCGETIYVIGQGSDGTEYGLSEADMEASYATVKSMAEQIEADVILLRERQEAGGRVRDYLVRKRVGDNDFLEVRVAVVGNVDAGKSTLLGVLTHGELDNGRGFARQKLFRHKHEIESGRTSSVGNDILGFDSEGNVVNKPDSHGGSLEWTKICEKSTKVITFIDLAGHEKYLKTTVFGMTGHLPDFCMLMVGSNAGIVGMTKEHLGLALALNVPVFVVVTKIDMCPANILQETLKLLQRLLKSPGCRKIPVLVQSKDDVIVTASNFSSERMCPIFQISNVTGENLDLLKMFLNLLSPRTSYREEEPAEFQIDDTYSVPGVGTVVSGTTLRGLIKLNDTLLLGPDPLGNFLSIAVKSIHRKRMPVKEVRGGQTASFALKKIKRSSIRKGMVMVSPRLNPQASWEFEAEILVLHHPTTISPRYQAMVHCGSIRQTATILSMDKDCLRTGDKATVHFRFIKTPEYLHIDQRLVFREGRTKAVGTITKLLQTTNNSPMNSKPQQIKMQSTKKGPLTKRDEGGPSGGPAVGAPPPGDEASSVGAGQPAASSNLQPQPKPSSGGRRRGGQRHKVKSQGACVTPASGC

Row | Target | log2 ratio of iodoacetamide-alkyne labeling
1 | EPB41L2 C424 (UniProt O43491) | 0.17
2 | UniProt A0MZ66_C565 | 0.734
3 | STX16 C150 (UniProt O14662) | 0.0256
4 | OGT C620 (UniProt O15294) | 1.35 (active)
5 | GTPBP1 C669 (UniProt O00178) | 1.13 (active)
6 | EIF3G C139 (UniProt O75821) | 0.259
7 | PFAS C606 (UniProt O15067) | 1.53 (active)
8 | UniProt O75947_C101 | 0.98
9 | UniProt O94822_C186 | -0.317
10 | EIF3D C437 (UniProt O15371) | -0.116
11 | SF3B1 C1059 (UniProt O75533) | 0.247
12 | A0AVT1_C347 | 2.27 (active)
13 | DVL2 C412 (UniProt O14641) | 0.134
14 | PJA2 C224 (UniProt O43164) | 0.22
15 | FLNB C455 (UniProt O75369) | 1.24 (active)
